This is an account of results in PubChem BioAssay (NCATS).

In assay [1] the target is Lysosomal acid glucosylceramidase (Homo sapiens) (UniProt P04062). In words: Glucocerebrosidase-p2 (AID 348; in the data active means potency below about 10 µM; further: potency means the concentration at half of the fitted maximal effect). As to conditions: purified GBA, blue fluorogenic substrate, 40 min. The essentials:
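Compounds titrated from 0.6 nM upwards against 0.2 nM enzyme in pH 5.9 citric acid/KH2PO4, taurocholate, tween-20; blue fluorogenic substrate 80 uM, 40 min room temperature, stopped and read Ex 365/Em 440 for AC50.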

Assay [2] in a line: AP1 Signaling Pathway (AID 357; active means well fitted curve in either direction with a large enough effect, not every such curve was filed as active; further: on the % scale 0 is the no-effect control and ±100 the full control effect). The note with it: ME-180 AP-1-bla reporter, EGF-induced, beta-lactamase ratio, 5 h; at 7.69 µM (top of the series) unless noted. The essentials:
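ME-180 cells with beta-lactamase reporter under AP-1 response element, stimulated with EC50 EGF; compounds tested in titration series, 5 h at 37 °C. CCF4 substrate added 2.5 h at room temperature; 460/530 nm emission ratio gave %activity and AC50.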

Assay [3] in a line: Stat Signaling Pathway (AID 446; active means well fitted curve in either direction with a large enough effect, not every such curve was filed as active;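 further: ME-180 cervical cancer cells given 40 pM IL-6 alongside compound; SIE-controlled beta-lactamase reporter measured as 460/530 nm FRET emission ratio; on the % scale 0 is the no-effect control and ±100 the full control effect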). As to conditions: ME-180 SIE beta-lactamase reporter, IL-6 stimulated, 5 h; at 7.69 µM (top of the series) unless noted. The gist of the method:
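Reporter line: ME-180 cervical carcinoma, SIE-beta-lactamase. Treatment: compound with 40 pM IL-6, 5 hrs, 37 C, in low-serum OPTI-MEM with 10 mM HEPES pH 7.3. Detection: 460/530 nm fluorescence.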

Assay [4] deals with Glucocorticoid receptor (Homo sapiens) (UniProt P04150). In words: GR-GFP Redistribution (AID 450;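 active means compounds whose dose series gives a full or clear partial fitted curve of increased nuclear translocation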; further: potency means the concentration at half of the fitted maximal effect). As to conditions: U2OS GR-GFP nuclear translocation, laser cytometry, 2 h.
The target is the same in assay [5]. The experiment in a line: GR-EFC Redistribution (AID 451; calls by dose curve; further: potency means the concentration at half of the fitted maximal effect). The note with it: CHO-K1 GR-EFC translocation, beta-gal luminescence, 2 h. The gist of the method:
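CHO-K1 cells stably expressing nuclear-localized β-gal enzyme acceptor and GR fused C-terminally to the enzyme donor fragment; ligand-driven nuclear translocation restores β-gal by complementation. Compounds titrated up to 46 uM final, 2 h at 37 °C; luminescence read.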

In assay [6] the target is Mitogen-activated protein kinase 10 (Mus musculus) (UniProt Q61831). The experiment in a line: JNK3 AlphaScreen Assay (AID 530; active means well fitted curve in either direction with a large enough effect, not every such curve was filed as active;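 further: kinase came from lysate of stimulated human HepG2 cells; on the % scale 0 is the no-effect control and ±100 the full control effect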). As to conditions: JNK3 lysate, c-Jun phosphorylation; series mostly up to 57.1 µM. The gist of the method: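 JNK3 came from HepG2 lysates pre-activated with IL-1beta and TNF-alpha and phosphorylated biotinylated GST-cJun (1-79) at 10 uM ATP, pH 7.6, room temperature. Compounds were titrated. AlphaScreen signal used anti-phospho-cJun (Ser73) antibody.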

Assay [7] addresses 3',5'-cyclic-AMP phosphodiesterase 4B (Homo sapiens) (UniProt Q07343). The experiment in a line: qHTS Assay for Inhibitors of PDE-IV (AID 607; active means well fitted activation curve with a large enough effect in the main read-out, with a control signal flat, not every such curve was filed as active; further: % of control where 0% means no effect). As to conditions: HEK293 ACTOne CNG channel cells, membrane potential fluorescence; series mostly up to 22.9 µM. The essentials:
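Cell-based read-out of cAMP via a modified cyclic nucleotide-gated channel and membrane potential dye (535/590 nm) in HEK293 cells expressing PDE4 endogenously. Compounds tested up to 22.9 uM final; 100 uM RO 20-1724 reference.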
(In general: qHTS replaces the single test concentration by a dilution series.)

A short description of assay [8]: qHTS Assay for Identification of Small Molecule Agonists for Hypoxia Response Element Signaling Pathway (AID 914; active means well fitted activation curve with a large enough effect in the signal ratio, with a control signal flat, not every such curve was filed as active; the % refers to the signal ratio; further: % of control where 0% means no effect). The note with it: ME-180 (cervical carcinoma) HRE-bla reporter, beta-lactamase ratio, CoCl2, 17 h; activation: stronger effect = higher value. The gist of the method: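 Reporter activity (beta-lactamase, CCF4 460nm/530nm ratio) in HRE-bla ME-180 cells is recorded after 17 h compound exposure with EC50 CoCl2 at 37 degrees Celsius. AC50 values come from titration data.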

Assay [9] can be described thus: qHTS Assay for Lipid Storage Modulators (AID 1519; calls by dose curve). The note with it: Drosophila S3 cells, BODIPY lipid droplet/cell ratio, laser cytometry, cells loaded with oleic acid; for activity change, negative = inhibition: at 57.5 µM (top of the series). The essentials:
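Cells seeded at 5,000 per well were treated with compounds over a concentration series and loaded with oleic acid (400 uM, as added). Lipid droplet fluorescence (488 nm excitation, 500-530 nm channel) was read by laser-scanning cytometry and normalized to 20 uM Triacsin C.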

Assay [10] has as its target Dual specificity protein kinase CLK4 (Homo sapiens) (UniProt Q9HAZ1). In words: qHTS Assay for Inhibitors of CDC-like Kinase 4 (Kinase-Glo Assay) (AID 1770). Further: on the % scale 0 is the no-effect control and ±100 the full control effect; nearly all actives have a fitted effect of over 65% in size. The note with it: recombinant Clk4, Kinase-Glo ATP depletion luminescence; series mostly up to 66.7 µM. The essentials: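 Clk4 25 nM, RS peptide 100 uM, ATP 1 uM, pH 7.5 Tris, 10 mM MgCl2, 2.5 mM DTT; 4.5 h RT; ATP depletion read by Kinase-Glo luminescence.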

Assay [11] has the same target. In words: qHTS Assay for Inhibitors of CDC-like Kinase 4 (ADP-Glo Assay) (AID 1771). Further: on the % scale 0 is the no-effect control and ±100 the full control effect; nearly all actives have a fitted effect of over 70% in size. The note with it: recombinant CLK4, ADP-Glo luminescence; series mostly up to 80 µM. The gist of the method: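 Clk4 (25 nM) was incubated 1 hr at room temperature with 100 uM RS repeat peptide and 1 uM ATP in buffer with 2 mM MgCl2, 0.5 mM EGTA, 2.5 mM DTT. ADP formed was quantified by ADP-Glo luminescence.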

Assay [12] shares this target. The experiment in a line: qHTS Assay for Inhibitors of CDC-like Kinase 4 (ADP-FP Assay) (AID 1795). Further: on the % scale 0 is the no-effect control and ±100 the full control effect; nearly all actives have a fitted effect of over 60% in size. The note with it: Transcreener ADP fluorescence polarization; series mostly up to 50 µM. The gist of the method:
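Kinase activity was followed as ADP output, converted from fluorescence polarization with a calibration curve. Reactions ran one hour at low ATP (1 uM) with RS peptide substrate.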

For assay [13], the target named is Ubiquitin carboxyl-terminal hydrolase 1 (Homo sapiens) (UniProt O94782). In words: Inhibitors of USP1/UAF1: Pilot qHTS (AID 504865).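 Further: rhodamine fluorescence freed from ubiquitin-rhodamine substrate followed over time; top concentration of the series differs between compounds; on the % scale 0 is the no-effect control and ±100 the full control effect; nearly all actives have a fitted effect of over 35% in size.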 The note with it: purified USP1/UAF1, Ub-rhodamine cleavage fluorescence; series mostly up to 54.9 µM. The essentials:
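Enzyme-free wells gave the negative control, while test wells held 1nM USP1/UAF1 preincubated with compound for 15 min at room temperature. Ub-Rho at 150nM final started the reaction, and fluorescence at 480/540 nm was recorded kinetically.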

A short description of assay [14]: Primary qHTS for small molecule stabilizers of the endoplasmic reticulum resident proteome: Secreted ER Calcium Modulated Protein (SERCaMP) assay (AID 1508630). Further: on the % scale 0 is the no-effect control and ±100 the full control effect. The note with it: SH-SY5Y GLuc-SERCaMP (Gaussia luciferase released on ER calcium loss) secretion, thapsigargin, luminescence; series mostly up to 38.4 µM. The gist of the method:
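GLuc-SERCaMP-expressing SH-SY5Y cells, pretreated 16 h with compound, are challenged with thapsigargin to empty ER calcium stores; after 4 h, coelenterazine is added directly to the medium and luminescence is imaged.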

The nature of assay [15]: NFAT Signaling Pathway (AID 444; active means well fitted curve in either direction with a large enough effect, not every such curve was filed as active). The note with it: Jurkat NFAT-bla M1, carbachol, beta-lactamase ratio, 5 h; at 7.69 µM (top of the series) unless noted. The essentials: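 Jurkat cells carrying an NFAT-driven β-lactamase reporter and co-transfected muscarinic M1 receptor were treated with compound plus carbachol (1 uM final, an EC50 level) for 5 h at 37 °C. CCF4 loading followed for 1 h at RT; 460/530 nm ratio gave %activity.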

Assay [16] concerns the target Cytochrome P450 3A4 (Homo sapiens) (UniProt P08684). The experiment in a line: qHTS Assay for Activators of Cytochrome P450 3A4 (AID 885). Further: nearly all actives have a fitted effect of over 65% in size. The note with it: recombinant CYP3A4, Luciferin-PPXE luminescence, 60 min; series mostly up to 57.1 µM. The essentials:
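Signal was normalized against complete inhibition by 57 uM ketoconazole. The reaction used 20nM CYP3A4 with 25uM Luciferin-PPXE, 10-min compound preincubation and a 60-min NADPH-supported step at RT.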

The mark [17] stands for this setting: measured here: cell count channel max response.
[18] abbreviates: measured here: lipid channel max response.

Inconclusive results are not listed. Calls of active or inactive are those of the source. Unless noted, the call rests on the fitted dose curve; in most records, active means well fitted curve in the direction sought with a large enough effect; inconclusive means small, poorly fitted or top-dose-only effect, or another doubt; inactive means no such curve, though single readings can be large; an effect the other way counts as inactive or inconclusive.

Chain of Lysosomal acid glucosylceramidase (Homo sapiens) (P04062 whole entry, looked up): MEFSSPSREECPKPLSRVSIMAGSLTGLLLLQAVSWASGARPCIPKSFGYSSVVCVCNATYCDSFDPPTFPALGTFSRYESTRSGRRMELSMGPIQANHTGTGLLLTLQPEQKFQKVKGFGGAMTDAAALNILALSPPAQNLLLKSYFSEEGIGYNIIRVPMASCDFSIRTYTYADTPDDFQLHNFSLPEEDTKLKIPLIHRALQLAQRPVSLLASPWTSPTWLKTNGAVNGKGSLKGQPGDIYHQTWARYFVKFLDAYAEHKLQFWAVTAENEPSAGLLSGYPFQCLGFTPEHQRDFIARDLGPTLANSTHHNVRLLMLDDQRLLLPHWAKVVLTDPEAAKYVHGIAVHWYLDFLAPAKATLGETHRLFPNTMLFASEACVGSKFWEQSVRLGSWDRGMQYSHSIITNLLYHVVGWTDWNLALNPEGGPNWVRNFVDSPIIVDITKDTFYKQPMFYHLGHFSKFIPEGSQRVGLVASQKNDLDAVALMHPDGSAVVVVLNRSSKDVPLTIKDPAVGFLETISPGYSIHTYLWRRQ
Chain of Dual specificity protein kinase CLK4 (Homo sapiens) (Q9HAZ1 whole entry, looked up): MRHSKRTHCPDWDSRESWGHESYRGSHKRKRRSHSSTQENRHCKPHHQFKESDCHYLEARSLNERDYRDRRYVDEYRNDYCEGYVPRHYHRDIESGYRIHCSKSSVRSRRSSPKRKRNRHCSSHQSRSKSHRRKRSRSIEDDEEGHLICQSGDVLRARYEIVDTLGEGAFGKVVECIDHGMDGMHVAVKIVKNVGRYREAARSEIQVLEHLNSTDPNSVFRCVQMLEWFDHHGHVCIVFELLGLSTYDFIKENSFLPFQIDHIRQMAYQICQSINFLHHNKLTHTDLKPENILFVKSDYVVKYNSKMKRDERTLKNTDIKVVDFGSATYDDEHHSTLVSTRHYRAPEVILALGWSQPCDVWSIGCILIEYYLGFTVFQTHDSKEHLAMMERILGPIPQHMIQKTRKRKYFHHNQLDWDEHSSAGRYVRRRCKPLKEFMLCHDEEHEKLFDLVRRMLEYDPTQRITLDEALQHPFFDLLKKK
Chain of Ubiquitin carboxyl-terminal hydrolase 1 (Homo sapiens) (O94782 whole entry, looked up): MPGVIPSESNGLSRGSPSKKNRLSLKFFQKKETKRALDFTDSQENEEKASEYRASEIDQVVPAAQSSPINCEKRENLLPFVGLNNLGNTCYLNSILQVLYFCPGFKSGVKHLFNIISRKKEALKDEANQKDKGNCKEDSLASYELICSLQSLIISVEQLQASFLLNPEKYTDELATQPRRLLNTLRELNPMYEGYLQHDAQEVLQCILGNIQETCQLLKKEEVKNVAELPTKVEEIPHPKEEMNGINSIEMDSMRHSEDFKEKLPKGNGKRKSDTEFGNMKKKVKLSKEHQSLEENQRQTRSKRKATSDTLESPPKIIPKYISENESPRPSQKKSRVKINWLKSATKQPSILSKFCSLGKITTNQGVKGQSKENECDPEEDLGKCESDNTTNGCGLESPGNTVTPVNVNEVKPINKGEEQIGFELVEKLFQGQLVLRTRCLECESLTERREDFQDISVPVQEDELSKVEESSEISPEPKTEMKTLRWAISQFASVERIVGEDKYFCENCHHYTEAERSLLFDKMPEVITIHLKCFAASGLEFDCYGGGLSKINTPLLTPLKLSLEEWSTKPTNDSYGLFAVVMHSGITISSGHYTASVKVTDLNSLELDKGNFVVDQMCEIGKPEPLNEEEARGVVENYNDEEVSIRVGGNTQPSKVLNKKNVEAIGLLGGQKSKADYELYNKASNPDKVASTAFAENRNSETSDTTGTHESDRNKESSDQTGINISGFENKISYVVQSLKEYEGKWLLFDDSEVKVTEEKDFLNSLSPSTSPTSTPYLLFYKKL
Chain of Glucocorticoid receptor (Homo sapiens) (P04150 whole entry, looked up): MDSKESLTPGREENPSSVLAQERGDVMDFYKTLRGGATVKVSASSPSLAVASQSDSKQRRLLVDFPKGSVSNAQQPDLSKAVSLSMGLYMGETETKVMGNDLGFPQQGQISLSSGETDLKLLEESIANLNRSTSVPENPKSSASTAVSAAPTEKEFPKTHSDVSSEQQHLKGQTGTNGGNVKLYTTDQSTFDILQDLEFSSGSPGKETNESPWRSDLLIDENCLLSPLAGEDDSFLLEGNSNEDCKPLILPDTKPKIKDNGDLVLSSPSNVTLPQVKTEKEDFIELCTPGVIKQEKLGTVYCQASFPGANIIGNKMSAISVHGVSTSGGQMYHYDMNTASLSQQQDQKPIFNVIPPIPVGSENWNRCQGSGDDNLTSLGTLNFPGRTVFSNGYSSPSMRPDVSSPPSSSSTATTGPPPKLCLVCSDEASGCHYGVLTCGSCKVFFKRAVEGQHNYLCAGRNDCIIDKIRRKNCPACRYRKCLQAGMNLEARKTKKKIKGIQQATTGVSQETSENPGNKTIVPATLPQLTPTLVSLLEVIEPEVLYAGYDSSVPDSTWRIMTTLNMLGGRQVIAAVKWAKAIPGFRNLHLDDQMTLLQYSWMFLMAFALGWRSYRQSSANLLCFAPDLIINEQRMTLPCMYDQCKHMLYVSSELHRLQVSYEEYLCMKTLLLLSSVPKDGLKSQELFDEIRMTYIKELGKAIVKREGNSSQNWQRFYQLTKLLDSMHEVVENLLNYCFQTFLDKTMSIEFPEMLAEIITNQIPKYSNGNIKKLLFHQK
Chain of 3',5'-cyclic-AMP phosphodiesterase 4B (Homo sapiens) (Q07343 whole entry, looked up): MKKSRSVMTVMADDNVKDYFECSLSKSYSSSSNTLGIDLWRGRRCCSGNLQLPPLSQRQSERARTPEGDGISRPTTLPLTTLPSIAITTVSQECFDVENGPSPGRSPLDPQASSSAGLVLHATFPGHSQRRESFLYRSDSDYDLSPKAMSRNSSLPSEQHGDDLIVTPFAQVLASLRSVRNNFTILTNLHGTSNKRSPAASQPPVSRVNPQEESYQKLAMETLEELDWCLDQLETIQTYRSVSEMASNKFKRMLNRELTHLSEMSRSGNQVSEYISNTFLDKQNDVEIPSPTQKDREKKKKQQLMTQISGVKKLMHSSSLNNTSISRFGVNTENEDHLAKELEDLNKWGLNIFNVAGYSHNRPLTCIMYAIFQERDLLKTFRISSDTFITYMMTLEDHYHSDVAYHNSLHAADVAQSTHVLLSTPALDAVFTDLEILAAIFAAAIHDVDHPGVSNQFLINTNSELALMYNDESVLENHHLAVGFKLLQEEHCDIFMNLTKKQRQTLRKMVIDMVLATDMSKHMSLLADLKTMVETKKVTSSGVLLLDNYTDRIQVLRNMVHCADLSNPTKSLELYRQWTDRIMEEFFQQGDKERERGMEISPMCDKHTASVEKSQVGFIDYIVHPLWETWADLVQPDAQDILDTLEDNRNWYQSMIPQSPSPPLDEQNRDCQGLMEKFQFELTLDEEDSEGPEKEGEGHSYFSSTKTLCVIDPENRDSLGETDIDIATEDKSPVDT
Chain of Cytochrome P450 3A4 (Homo sapiens) (P08684 whole entry, looked up): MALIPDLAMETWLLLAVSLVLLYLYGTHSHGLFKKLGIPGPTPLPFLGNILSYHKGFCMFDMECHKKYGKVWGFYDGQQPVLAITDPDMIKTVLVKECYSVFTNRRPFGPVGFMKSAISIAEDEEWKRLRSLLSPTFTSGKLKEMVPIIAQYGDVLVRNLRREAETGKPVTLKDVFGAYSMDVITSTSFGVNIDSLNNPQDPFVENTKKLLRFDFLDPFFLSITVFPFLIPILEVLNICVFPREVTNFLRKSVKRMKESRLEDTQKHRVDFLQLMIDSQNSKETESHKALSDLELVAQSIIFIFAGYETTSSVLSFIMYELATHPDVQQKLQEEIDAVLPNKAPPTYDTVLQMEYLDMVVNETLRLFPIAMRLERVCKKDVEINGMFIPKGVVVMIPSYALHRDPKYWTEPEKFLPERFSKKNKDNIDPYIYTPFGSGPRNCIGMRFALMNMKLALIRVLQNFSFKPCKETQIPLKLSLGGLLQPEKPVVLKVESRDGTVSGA

As for `COc1cccc(Cn2c(=O)c(C)nc3cnc(OC)nc32)c1`, the values for the Potency in [1], in assay [4] and in assay [5] were > 11.4 µM (inactive), > 9.22 µM (inactive) and > 46 µM (inactive), respectively. Besides, the activity change, negative = inhibition in assay [2] was -5.98% (inactive); in assay [9] it was 5.06% (inactive). Also, the activity, negative = inhibition in assay [3] was -2.86% (inactive). The outcome in assay [6] was inactive. Moreover, the Potency entry in assay [7], in [10], in [11], in assay [12], in [13] and in assay [14] was “inactive” each time. The activation in assay [8] was 12.8% (inactive). The figures for the max response in assay [9] (setting [17]) and in assay [9] (setting [18]) were 15.1% and 19.3%, respectively.

With `O=c1c(-c2ccccc2)nc2cnc(Nc3ccccc3)nc2n1Cc1cccs1`, the Potency is > 11.4 µM (inactive) in assay [1] and > 46 µM (inactive) in [5]. The activity change, negative = inhibition in assay [2] is -15.4% (inactive); in [9] it was -3.34% (inactive). Moreover, the compound was called inactive in [6]. For the same compound, the max response is 8.31% in [9] (setting [17]) and 4.81% in [9] (setting [18]). Moreover, the Potency result in [10], in [11], in assay [12], in assay [13] and in assay [14] was “inactive” throughout.

Consider `COCCNc1ncncc1-c1ccccc1OC`, for which the Potency is > 11.4 µM (inactive) in assay [1], > 46 µM (inactive) in assay [4] and > 46 µM (inactive) in assay [5]. Also, the activity change, negative = inhibition is 0.174% (inactive) in [2], 6.41% (inactive) in assay [15] and 4.36% (inactive) in [9]. Moreover, in [3], the activity, negative = inhibition is 16.6% (inactive). In addition, the outcome in assay [6] was inactive. Moreover, the Potency result in assay [7], in [10], in assay [11], in assay [12], in assay [13] and in assay [14] was “inactive” throughout. In addition, the figures for the max response in assay [9] (setting [17]) and in [9] (setting [18]) were 20.6% and 16.6%, respectively.

Turning to `O=c1c(-c2ccc(F)cc2)nc2cnc(N3CCOCC3)nc2n1Cc1cccs1`, the Potency in assay [1] was > 11.4 µM (inactive); in [4] it was > 9.22 µM (inactive); in assay [5] it was > 46 µM (inactive). For the same compound, the activity change, negative = inhibition was 14.2% (inactive) in assay [2], 13.3% (inactive) in assay [15] and -1.08% (inactive) in assay [9]. Further, in [3], the activity, negative = inhibition is 18.2% (inactive). Also, the compound was called inactive in assay [6]. For the same compound, the Potency result in assay [7], in assay [16], in assay [10], in [11], in assay [12] and in [13] was “inactive” in each case. In addition, the Potency result in assay [14] is “inactive”. For the same compound, the max response in assay [9] (setting [17]) came to 9.38%; in assay [9] (setting [18]), 7.2%.

For the compound `CN(C)c1ncc2nc(-c3ccccc3)c(=O)n(C[C@H]3CCCO3)c2n1`, the Potency in [1] is > 11.4 µM (inactive); in assay [4], > 9.22 µM (inactive); in assay [5] it was > 46 µM (inactive). Further, the figures for the activity change, negative = inhibition in assay [2], in [15] and in [9] were 11.9% (inactive), 24.6% (inactive) and 0.857% (inactive), respectively. In addition, the activity, negative = inhibition in [3] was 20.6% (inactive). Also, the Potency entry in assay [16], in assay [10], in assay [11], in assay [12], in [13] and in [14] was “inactive” each time. The max response in [9] (setting [17]) came to 3.82%; in assay [9] (setting [18]) it was 2.54%.

In the case of `CN(C)c1ncc2nc(-c3cc(F)cc(F)c3)c(=O)n(C3CC3)c2n1`, the Potency in assay [1] was > 11.4 µM (inactive); in [4] it was > 9.22 µM (inactive); in [5] it was > 46 µM (inactive). The values for the activity change, negative = inhibition in [2], in assay [15] and in assay [9] were 5.31% (inactive), -6.61% (inactive) and 6.95% (inactive), respectively. For the same compound, the activity, negative = inhibition in assay [3] was 10.2% (inactive). In assay [6], the call was inactive. The Potency result in assay [7], in assay [10], in assay [11], in assay [12], in [13] and in assay [14] was “inactive” in each case. The max response in assay [9] (setting [17]) turned out to be 8.84%; in [9] (setting [18]) it was 14.6%.
